Experimental findings from PubChem BioAssay (NCATS) are described below.

Assay [1] can be described thus: Cytotoxicity counterscreen for inhibitors of SARS-CoV-2 cell entry (AID 1645845). Further: nearly all actives have a fitted effect of over 50% in size. In outline:
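Counterscreen run in the same HEK293-ACE2 line as the pseudotyped-particle entry assay, without particles. Viability after 48 h at 37 C was read as ATP luminescence, scaled between cell-containing and cell-free wells.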
(Counterscreens check selectivity or assay interference.)

The nature of assay [2]: Primary qHTS to identify inhibitors of SARS-CoV-2 cell entry (AID 1645846). Further: nearly all actives have a fitted effect of over 45% in size. The note with it: activity change, negative = inhibition: at 57.1 µM (top of the series) unless noted. The gist of the method: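 Luminescence readout (Bright-Glo luciferase) 48 h after pseudoparticle addition. HEK293-ACE2 cells, 1500/well; compound pre-incubation 1 h; Normalized to spike PP and bald PP.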
In general terms: In qHTS, concentration-response curves come from the screen itself.

“And” between values parts separate entries of the source, which are not always exact repeats. Equal entries are not always repeated. Records with an inconclusive call do not appear. Where a call stands in place of a potency, no number is given. The source made the active and inactive calls. The call rests on the fitted dose curve.

Consider `O=c1[nH]cnc2c1ncn2[C@H]1CC[C@@H](CO)O1`, for which the Potency entry in assay [1] and in assay [2] was “inactive” each time.

For the compound `CC(C)NCC(O)COc1ccc(CCOCC2CC2)cc1` (centres undefined), the Potency result in assay [1] is “inactive”. Also, in assay [2], the activity change, negative = inhibition is -14.6% and -1.57%.

Turning to `COc1nc(N)nc2c1ncn2[C@@H]1O[C@H](CO)[C@@H](O)[C@@H]1O`, the Potency result in assay [1] and in assay [2] was “inactive” in each case.

Regarding `CC1(CN2CCC(n3c(=O)[nH]c4ccccc43)CC2)OCc2ccccc2-n2cccc21` (centres undefined), the Potency result in assay [1] was “inactive”. Moreover, the activity change, negative = inhibition in assay [2] is -26.7%.

Take `Cc1cn[nH]c1`: the Potency entry in assay [1] was “inactive”. Also, the activity change, negative = inhibition in assay [2] turned out to be 4.3%.

Turning to `Nc1nc(F)nc2c1ncn2[C@@H]1O[C@H](CO)[C@@H](O)[C@@H]1O`, the Potency result in assay [1] is “inactive”. For the same compound, the activity change, negative = inhibition in assay [2] is 3.89% and -17.8%.

With `COC(=O)Nc1nc2ccc(C(=O)c3cccs3)cc2[nH]1`, the Potency entry in assay [1] was “inactive”. Besides, the activity change, negative = inhibition in assay [2] was -61.3%.

Turning to `Nc1cc(-c2ccncc2)c[nH]c1=O`, the Potency entry in assay [1] and in assay [2] was “inactive” each time.

Turning to `CC1(C)S[C@@H]2[C@H](NC(=O)C(C(=O)O)c3ccccc3)C(=O)N2[C@H]1C(=O)O` (some centres undefined), the Potency entry in assay [1] and in assay [2] was “inactive” in each case.

As for `CN(C/C=C/C#CC(C)(C)C)Cc1cccc2ccccc12`, in assay [1], the Potency result was “inactive”. The activity change, negative = inhibition in assay [2] is -3.95%.

Turning to `Cc1ccnc2c1NC(=O)c1cccnc1N2C1CC1`, the Potency entry in assay [1] is “inactive”. In addition, the activity change, negative = inhibition in assay [2] is -19.4%.

With `CC(C)NC[C@@H](O)COc1ccc(CC(N)=O)cc1`, the Potency entry in assay [1] was “inactive”. The activity change, negative = inhibition in assay [2] was -29.4%.

Take `Cc1ccccc1C(=O)Nc1ccc(C(=O)N2CCCC(O)c3cc(Cl)ccc32)c(C)c1` (centres undefined): in assay [1], the Potency result is “inactive”. Besides, the activity change, negative = inhibition in assay [2] was -8.91%.

As for `CC(=O)Nc1nnc(S(N)(=O)=O)s1`, in assay [1], the Potency entry was “inactive”. Besides, the activity change, negative = inhibition in assay [2] amounted to 1.7%.

Take `Cn1cnc2c(F)c(Nc3ccc(Br)cc3Cl)c(C(=O)NOCCO)cc21`: the Potency result in assay [1] was “inactive”. For the same compound, the activity change, negative = inhibition in assay [2] is -32.9%.

For `CNCC[C@@H](Oc1ccccc1C)c1ccccc1`, the Potency entry in assay [1] was “inactive”. The activity change, negative = inhibition in assay [2] was -15.9%.

As for `COc1ccc2nc(S(=O)Cc3ncc(C)c(OC)c3C)[nH]c2c1` (centres undefined), the Potency result in assay [1] was “inactive”. Besides, the activity change, negative = inhibition in assay [2] is -4.15%.
